Holding throughout (test): DAPPL (digital affinity profiling via proximity ligation, sequencing); 10 mM Tris-HCl pH 7.5, 50 mM NaCl, 1 mM DTT, 4% glycerol, room temperature, 30 min; GST-TFs on glutathione beads, 16-mer random dsDNA library, 0.1% formaldehyde crosslink after washing; high values mean tight binding
What all share (settings): protein: recombinant; tags: N-terminal GST; dsDNA, one strand shown

One assay has as its target T1, FLI1 (Homo sapiens, UniProt Q01543 1-452).
T1 sequence: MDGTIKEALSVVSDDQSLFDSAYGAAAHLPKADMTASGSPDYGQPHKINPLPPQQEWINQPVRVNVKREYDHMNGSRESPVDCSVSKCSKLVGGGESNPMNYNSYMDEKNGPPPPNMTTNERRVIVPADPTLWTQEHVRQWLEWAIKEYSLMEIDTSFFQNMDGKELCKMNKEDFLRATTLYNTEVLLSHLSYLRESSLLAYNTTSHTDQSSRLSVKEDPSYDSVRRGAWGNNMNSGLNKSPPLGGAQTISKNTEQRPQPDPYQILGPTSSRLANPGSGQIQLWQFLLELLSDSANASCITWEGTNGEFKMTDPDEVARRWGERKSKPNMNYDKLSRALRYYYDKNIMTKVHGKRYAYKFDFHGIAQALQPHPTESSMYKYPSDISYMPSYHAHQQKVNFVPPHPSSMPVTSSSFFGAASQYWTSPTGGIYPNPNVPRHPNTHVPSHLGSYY
Put shortly:
(§1)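 After expression in yeast as GST fusions, human transcription factors were bound to glutathione beads, DNA-barcoded and mixed with a tag-only sample. The pools were incubated with 200 nmole of a 16-mer random double-stranded DNA library in Tris/NaCl/DTT/glycerol buffer (30 min, room temperature), washed and crosslinked with 0.1% formaldehyde. Proximity ligation with BsaI/T4 ligase ran for 1 h at 37 °C, before PCR amplification and sequencing on an Illumina NextSeq500. Binding signal is a hexamer's read frequency for a factor divided by its frequency for the tag-only sample.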

In a further assay the target is T2, ELK1 (Homo sapiens, UniProt P19419 1-428).
T2 sequence: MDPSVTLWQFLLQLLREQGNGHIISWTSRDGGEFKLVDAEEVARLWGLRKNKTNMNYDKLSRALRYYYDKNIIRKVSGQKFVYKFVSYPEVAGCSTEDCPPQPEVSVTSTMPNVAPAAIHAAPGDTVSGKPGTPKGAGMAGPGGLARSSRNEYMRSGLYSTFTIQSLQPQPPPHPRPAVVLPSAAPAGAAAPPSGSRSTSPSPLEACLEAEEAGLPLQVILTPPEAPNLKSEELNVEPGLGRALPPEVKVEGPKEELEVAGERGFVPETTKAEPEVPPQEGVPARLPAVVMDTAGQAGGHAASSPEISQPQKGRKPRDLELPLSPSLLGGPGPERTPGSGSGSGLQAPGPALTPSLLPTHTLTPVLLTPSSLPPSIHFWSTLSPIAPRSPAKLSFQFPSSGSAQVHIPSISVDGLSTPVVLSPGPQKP
A digest of the protocol: as §1

The target in another assay is T3, GABPA (Homo sapiens, UniProt Q06546 1-454).
T3 sequence: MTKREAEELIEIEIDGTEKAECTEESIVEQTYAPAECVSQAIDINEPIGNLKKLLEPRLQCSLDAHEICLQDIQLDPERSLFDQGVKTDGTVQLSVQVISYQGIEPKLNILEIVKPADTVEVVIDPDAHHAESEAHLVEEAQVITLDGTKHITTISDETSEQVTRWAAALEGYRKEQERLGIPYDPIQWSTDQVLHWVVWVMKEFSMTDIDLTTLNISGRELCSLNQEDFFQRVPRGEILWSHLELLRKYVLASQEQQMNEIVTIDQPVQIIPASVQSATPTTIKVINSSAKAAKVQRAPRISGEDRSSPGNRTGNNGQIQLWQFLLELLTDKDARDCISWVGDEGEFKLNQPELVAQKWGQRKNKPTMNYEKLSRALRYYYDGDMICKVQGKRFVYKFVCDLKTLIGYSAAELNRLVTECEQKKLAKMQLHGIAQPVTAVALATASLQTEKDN
A digest of the protocol:
as §1

The next assay concerns the target T4, ERG (Homo sapiens, UniProt P11308 1-479).
T4 sequence: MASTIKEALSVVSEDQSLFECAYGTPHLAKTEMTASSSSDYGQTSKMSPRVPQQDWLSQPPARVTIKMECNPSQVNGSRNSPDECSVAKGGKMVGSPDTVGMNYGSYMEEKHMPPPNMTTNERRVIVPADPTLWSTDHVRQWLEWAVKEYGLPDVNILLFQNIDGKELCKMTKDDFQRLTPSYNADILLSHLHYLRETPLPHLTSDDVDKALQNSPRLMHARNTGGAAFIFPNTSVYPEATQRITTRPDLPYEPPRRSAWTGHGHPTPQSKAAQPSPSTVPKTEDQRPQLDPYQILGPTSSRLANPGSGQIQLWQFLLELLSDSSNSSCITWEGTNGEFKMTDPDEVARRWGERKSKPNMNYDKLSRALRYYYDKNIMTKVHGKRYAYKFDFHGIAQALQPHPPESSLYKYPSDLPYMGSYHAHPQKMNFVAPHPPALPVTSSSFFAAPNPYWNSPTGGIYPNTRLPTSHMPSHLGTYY
Put shortly: as §1

The target in the next assay is ELF1 (Homo sapiens, UniProt P32519 1-619). A digest of the protocol:
as §1

The target in the next assay is T5, EHF (Homo sapiens, UniProt Q9NZC4 1-300).
T5 sequence: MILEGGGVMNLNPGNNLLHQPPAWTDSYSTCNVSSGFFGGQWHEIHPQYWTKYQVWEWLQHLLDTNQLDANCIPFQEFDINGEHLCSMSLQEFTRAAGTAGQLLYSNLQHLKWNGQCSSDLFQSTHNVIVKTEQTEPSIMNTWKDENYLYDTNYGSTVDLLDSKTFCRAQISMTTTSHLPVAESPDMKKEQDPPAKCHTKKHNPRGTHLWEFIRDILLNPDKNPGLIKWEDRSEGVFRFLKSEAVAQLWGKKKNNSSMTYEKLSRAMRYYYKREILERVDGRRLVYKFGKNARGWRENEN
Put shortly: as §1

The target in the next assay is SPI1 (Homo sapiens, UniProt P17947 1-270). Put shortly: as §1
The target in another assay is SPIB (Homo sapiens, UniProt Q01892 1-262). A digest of the protocol:
as §1

The next assay has as its target T6, ELK3 (Homo sapiens, UniProt P41970 1-407).
T6 sequence: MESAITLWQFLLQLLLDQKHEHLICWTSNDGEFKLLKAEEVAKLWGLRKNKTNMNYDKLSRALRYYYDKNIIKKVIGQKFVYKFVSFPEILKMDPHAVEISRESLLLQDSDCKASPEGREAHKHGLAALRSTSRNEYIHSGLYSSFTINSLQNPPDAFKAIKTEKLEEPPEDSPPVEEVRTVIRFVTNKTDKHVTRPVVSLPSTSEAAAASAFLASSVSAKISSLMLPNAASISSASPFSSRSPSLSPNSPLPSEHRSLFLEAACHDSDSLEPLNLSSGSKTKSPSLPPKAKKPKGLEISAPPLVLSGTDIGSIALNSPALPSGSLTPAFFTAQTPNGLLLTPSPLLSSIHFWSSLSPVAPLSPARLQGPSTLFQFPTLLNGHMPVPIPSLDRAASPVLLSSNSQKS
A digest of the protocol:
as §1

The target of another assay is T7, FEV (Homo sapiens, UniProt Q99581 1-238).
T7 sequence: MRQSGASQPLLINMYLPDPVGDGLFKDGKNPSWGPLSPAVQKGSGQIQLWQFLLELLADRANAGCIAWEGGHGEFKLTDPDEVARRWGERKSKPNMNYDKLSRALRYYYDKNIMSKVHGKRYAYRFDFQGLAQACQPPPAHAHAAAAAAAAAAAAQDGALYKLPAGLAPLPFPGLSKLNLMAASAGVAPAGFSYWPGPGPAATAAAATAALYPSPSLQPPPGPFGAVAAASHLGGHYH
A digest of the protocol:
as §1

Another assay has as its target ETV5 (Homo sapiens, UniProt P41161 1-510). A digest of the protocol:
as §1

The target of the next assay is T8, SPIC (Homo sapiens, UniProt Q8N5J4 1-248).
T8 sequence: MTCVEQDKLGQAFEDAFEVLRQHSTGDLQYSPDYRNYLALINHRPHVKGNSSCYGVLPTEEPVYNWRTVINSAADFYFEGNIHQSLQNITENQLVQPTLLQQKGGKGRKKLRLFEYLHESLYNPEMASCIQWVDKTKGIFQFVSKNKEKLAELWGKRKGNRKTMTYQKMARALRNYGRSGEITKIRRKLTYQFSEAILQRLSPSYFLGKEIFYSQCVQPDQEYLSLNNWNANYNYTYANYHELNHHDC
Put shortly: as §1

A further assay concerns the target ELF4 (Homo sapiens, UniProt Q99607 1-663). Put shortly: as §1
For another assay, the target named is ETV1 (Homo sapiens, UniProt P50549 1-477). A digest of the protocol:
as §1

The next assay concerns the target T9, ERF (Homo sapiens, UniProt P50548 1-548).
T9 sequence: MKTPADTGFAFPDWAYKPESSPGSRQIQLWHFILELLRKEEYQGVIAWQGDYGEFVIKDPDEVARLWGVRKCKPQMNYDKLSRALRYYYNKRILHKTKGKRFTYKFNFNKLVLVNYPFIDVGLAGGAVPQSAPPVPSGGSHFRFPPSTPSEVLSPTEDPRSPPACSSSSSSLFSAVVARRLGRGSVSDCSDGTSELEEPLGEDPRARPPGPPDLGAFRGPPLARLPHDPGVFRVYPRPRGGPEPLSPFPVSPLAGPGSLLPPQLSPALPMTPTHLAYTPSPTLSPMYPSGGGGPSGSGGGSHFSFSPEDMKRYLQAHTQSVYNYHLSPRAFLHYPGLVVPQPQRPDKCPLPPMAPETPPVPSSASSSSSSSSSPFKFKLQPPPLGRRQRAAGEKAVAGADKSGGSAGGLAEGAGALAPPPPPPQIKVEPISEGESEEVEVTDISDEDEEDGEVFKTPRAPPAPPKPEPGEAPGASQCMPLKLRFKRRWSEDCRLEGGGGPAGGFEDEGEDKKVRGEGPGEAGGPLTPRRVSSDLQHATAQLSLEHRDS
A digest of the protocol: as §1

A further assay concerns the target T10, ETV3L (Homo sapiens, UniProt Q6ZN32 1-361).
T10 sequence: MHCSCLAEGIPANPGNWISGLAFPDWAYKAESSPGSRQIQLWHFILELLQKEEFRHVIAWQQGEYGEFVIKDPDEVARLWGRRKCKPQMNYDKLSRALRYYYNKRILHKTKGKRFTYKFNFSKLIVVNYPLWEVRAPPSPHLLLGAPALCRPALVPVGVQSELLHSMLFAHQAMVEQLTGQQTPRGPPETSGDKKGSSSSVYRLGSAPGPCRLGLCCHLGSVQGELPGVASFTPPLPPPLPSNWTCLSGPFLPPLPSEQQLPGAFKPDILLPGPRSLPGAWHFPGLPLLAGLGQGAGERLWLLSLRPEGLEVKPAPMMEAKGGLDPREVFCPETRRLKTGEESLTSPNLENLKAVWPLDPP
Put shortly: as §1

The next assay addresses T11, ETS2 (Homo sapiens, UniProt P15036 1-469).
T11 sequence: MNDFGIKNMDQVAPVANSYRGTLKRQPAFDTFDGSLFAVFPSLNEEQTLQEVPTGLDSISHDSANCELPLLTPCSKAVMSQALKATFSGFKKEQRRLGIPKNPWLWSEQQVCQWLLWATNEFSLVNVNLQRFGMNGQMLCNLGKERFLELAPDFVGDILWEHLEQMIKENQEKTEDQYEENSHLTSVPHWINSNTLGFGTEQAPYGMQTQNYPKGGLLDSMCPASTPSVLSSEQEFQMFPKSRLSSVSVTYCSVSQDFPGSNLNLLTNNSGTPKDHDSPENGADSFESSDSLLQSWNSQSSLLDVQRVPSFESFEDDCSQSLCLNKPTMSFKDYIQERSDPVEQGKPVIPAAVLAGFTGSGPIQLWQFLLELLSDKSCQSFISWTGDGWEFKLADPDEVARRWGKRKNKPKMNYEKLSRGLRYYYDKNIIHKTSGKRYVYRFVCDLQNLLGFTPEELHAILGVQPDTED
A digest of the protocol: as §1

In a further assay the target is T12, ETV3 (Homo sapiens, UniProt P41162-2 1-143).
T12 sequence: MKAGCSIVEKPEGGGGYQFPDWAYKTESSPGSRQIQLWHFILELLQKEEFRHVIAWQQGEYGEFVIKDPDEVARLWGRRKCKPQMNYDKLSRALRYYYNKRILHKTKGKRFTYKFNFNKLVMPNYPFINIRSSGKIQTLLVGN
A digest of the protocol:
as §1

The next assay has as its target ETV6 (Homo sapiens, UniProt P41212 1-452). Put shortly: as §1

ELF4, sequence (Q99607 whole entry): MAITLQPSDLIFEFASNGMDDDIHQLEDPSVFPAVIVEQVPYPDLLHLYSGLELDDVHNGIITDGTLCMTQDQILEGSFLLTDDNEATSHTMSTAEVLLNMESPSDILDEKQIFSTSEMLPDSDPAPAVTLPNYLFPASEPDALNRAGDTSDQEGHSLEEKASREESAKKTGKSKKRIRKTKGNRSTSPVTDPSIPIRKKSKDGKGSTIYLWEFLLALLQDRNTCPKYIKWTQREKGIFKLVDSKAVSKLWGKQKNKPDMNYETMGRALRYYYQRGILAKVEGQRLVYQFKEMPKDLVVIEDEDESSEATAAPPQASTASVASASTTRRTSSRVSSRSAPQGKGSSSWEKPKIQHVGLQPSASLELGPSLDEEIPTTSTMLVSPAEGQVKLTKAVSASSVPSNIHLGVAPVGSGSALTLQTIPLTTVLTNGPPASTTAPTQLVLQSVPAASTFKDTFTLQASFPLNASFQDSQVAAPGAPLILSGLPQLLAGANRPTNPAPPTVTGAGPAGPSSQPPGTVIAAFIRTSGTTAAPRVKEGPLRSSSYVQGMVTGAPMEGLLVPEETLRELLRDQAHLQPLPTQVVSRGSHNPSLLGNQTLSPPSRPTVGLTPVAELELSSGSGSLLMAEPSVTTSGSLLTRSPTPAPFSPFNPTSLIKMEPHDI
ELF1, sequence (P32519 whole entry): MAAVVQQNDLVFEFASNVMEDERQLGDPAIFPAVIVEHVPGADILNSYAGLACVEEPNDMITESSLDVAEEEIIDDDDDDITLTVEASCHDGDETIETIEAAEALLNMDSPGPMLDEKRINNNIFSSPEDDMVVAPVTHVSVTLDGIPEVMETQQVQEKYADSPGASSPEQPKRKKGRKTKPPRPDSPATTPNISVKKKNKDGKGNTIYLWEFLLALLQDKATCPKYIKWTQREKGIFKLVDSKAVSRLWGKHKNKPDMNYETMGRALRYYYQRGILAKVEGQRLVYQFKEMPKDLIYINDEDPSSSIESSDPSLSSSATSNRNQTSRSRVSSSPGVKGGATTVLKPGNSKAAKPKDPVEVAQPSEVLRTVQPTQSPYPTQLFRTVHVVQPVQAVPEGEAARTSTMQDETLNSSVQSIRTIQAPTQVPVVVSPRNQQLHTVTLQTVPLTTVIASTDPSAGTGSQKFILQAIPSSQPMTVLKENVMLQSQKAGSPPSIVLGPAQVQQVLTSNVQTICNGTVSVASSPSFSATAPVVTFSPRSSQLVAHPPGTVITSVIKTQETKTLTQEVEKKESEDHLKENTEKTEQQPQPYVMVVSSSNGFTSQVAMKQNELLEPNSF
ETV6, sequence (P41212 whole entry): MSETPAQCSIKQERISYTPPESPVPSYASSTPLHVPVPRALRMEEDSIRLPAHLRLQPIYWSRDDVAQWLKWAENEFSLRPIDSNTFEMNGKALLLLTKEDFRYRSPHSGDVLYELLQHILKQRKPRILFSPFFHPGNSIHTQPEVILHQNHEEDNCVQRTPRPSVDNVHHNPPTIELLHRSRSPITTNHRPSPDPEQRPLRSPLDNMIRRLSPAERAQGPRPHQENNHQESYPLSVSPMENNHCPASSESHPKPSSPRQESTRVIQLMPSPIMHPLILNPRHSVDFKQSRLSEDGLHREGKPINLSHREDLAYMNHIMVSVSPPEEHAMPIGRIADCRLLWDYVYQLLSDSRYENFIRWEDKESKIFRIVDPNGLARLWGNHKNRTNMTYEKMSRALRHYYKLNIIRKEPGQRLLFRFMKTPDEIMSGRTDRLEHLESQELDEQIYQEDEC
SPIB, sequence (Q01892 whole entry): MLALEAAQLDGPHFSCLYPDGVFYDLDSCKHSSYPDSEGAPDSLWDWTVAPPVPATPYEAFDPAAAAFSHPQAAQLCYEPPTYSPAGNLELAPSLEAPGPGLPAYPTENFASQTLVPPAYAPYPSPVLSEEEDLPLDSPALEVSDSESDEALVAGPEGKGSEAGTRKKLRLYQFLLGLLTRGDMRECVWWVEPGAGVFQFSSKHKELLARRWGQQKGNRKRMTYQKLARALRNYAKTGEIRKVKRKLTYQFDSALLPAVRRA
ETV1, sequence (P50549 whole entry): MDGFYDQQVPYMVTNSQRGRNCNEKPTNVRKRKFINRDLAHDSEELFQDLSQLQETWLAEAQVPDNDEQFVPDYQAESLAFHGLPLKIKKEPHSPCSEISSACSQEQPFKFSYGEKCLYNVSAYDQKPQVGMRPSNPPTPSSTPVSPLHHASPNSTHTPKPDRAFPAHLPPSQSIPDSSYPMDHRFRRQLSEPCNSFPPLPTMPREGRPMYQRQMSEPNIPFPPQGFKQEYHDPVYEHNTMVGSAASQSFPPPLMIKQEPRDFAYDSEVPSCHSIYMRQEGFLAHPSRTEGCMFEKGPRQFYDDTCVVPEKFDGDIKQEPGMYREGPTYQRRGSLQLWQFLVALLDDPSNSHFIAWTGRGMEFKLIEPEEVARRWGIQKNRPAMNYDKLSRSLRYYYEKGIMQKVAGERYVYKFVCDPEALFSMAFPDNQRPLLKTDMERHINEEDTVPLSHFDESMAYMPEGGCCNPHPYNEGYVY
ETV5, sequence (P41161 whole entry): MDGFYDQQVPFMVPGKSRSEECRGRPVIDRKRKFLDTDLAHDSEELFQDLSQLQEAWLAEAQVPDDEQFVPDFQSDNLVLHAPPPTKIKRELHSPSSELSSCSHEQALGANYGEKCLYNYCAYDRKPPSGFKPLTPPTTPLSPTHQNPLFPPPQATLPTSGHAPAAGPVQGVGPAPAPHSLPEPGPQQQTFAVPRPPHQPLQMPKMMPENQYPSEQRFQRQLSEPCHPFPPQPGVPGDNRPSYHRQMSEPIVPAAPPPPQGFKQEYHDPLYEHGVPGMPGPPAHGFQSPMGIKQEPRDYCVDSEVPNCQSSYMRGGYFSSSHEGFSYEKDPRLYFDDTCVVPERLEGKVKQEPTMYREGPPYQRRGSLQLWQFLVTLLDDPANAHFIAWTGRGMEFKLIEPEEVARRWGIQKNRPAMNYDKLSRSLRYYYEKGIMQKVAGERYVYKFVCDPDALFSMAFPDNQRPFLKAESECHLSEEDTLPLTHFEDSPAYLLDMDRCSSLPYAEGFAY

Take GCCCAC: the binding signal was 1.09 fold enrichment (6-mer frequency, TF over GST control) with FLI1; 1.18 fold enrichment (6-mer frequency, TF over GST control) in the assay with ELK1; 1.06 fold enrichment (6-mer frequency, TF over GST control) in the assay with GABPA; 1.06 fold enrichment (6-mer frequency, TF over GST control) in the assay with ERG; 1.1 fold enrichment (6-mer frequency, TF over GST control) with ELF1; 1.13 fold enrichment (6-mer frequency, TF over GST control) with EHF. Moreover, the binding signal with SPI1 was 1.07 fold enrichment (6-mer frequency, TF over GST control); with SPIB, 1.12 fold enrichment (6-mer frequency, TF over GST control); with ELK3 it was 1.03 fold enrichment (6-mer frequency, TF over GST control); in the assay with FEV, 1.12 fold enrichment (6-mer frequency, TF over GST control); with ETV5 it was 1.16 fold enrichment (6-mer frequency, TF over GST control); with SPIC, 1.13 fold enrichment (6-mer frequency, TF over GST control). The binding signal with ELF4 was 1.18 fold enrichment (6-mer frequency, TF over GST control); with ETV1, 1 fold enrichment (6-mer frequency, TF over GST control); with ERF, 1.09 fold enrichment (6-mer frequency, TF over GST control); with ETV3L, 1.04 fold enrichment (6-mer frequency, TF over GST control); with ETS2 it was 1.04 fold enrichment (6-mer frequency, TF over GST control); with ETV3, 1.09 fold enrichment (6-mer frequency, TF over GST control). Moreover, in the assay with ETV6, the binding signal was 1.05 fold enrichment (6-mer frequency, TF over GST control).

These data come from publication PMC7862700, “An all-to-all approach to the identification of sequence-specific readers for epigenetic DNA modifications on cytosine”.
